Compound activity from PubChem.
An excerpt weighted towards active compounds, which were near 3.2% of everything screened.
TMEM16A inh: inhibitors of mouse TMEM16A calcium-activated chloride channel; 1.2% of 310,000 active; Q8BHY3; AID 588511; HEK293 TMEM16A/YFP iodide influx fluorescence, ionomycin; normalized B-score (activity score, 25-100; higher = stronger inhibition) at 10 µM;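 active means ratio plate-corrected score three or more library SD toward inhibition, starting fluorescence score within five deviations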;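 further: score derived from kinetic fluorescence span divided by baseline fluorescence per well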
Kir21 block: Kir2.1 (mouse) channel inhibition. P35561. HEK293-Kir2.1, FluxOR thallium flux fluorescence; active compounds read low. B-score at 10 µM. 0.85% of 310,000 active. AID 1672;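 active means fluorescence ratio B-score at or below minus 3 SD of library scores, with starting-brightness B-score within 2 SD, cut at about -4.2 in these data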;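 further: channel flux triggered by added potassium and thallium sulfate stimulus; B-score of peak minus minimum fluorescence over baseline after thallium stimulus; more negative B-score means stronger Kir2.1 block with less thallium influx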
CHT PAM: allosteric activators of human choline transporter CHT. B-score at 10 µM. CHT-expressing cells, membrane potential dye, choline EC20; active compounds read high; LV-AA mutant CHT in HEK293 cells. 0.49% of 310,000 active. Q9GZV3;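 active means initial fluorescence not abnormally high and integrated response B-score, plate-corrected, over 3 SD above library mean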
Rce1 inhib: yeast Ras-converting enzyme inhibition; AID 2563; 0.27% of 290,000 active; yeast membranes, quenched prenylated peptide cleavage fluorescence; calls only;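 active means fall in fluorescence gain of 50% or more versus controls, with final raw signal at or below 3038400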
CHT block: human CHT choline transport inhibition; Q9GZV3; CHT-expressing cells, membrane potential dye, choline response; active compounds read low; B-score at 10 µM; 0.86% of 310,000 active; AID 488975;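 active means B-score over 3 SD under the library average, and starting fluorescence ratio not unusually high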;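 further: choline stimulus applied at its EC90 after an EC20 pre-addition; B-score computed on integrated fluorescence ratio after choline addition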
ANO1 activ: activators or potentiators of mouse TMEM16A chloride channel; HEK293 TMEM16A/YFP-H148Q/I152L, iodide quench fluorescence; active compounds read low; B-score at 10 µM; 0.3% of 340,000 active;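 active means fluorescence-ratio B-score plate-corrected deviation score at least 3 library SD below zero, with starting fluorescence score within 5 deviations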;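 further: channel opened by trigger with iodide after compound preincubation; score built on the fluorescence ratio of max minus min over baseline; more negative score means more quench and so TMEM16A activation or potentiation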
TMEM16A reconf: TMEM16A (mouse) chloride channel inhibition, re-confirmation; shares compounds with TMEM16A inh; HEK293 TMEM16A/YFP-H148Q, iodide quench fluorescence; ionomycin added to raise cell calcium; inhibition, % at 10 µM; 39% of 2,300 active;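 active means mean duplicate percent inhibition, scaled so buffer wells are 0 and the reference blocker 100, over three buffer SD above buffer mean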
TMEM16A Ca cntr: alters calcium mobilization in TMEM16A HEK293 cells, counter-screen. shares compounds with TMEM16A inh. TMEM16A/YFP HEK293, Fluo4 calcium mobilization. calcium response (% of ionomycin), % at 10 µM. 2% of 2,300 active. AID 652231;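 active means duplicate-averaged calcium signal over 20% of the ionomycin maximum, relative to buffer baseline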;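 further: each well's signal is peak minus trough fluorescence divided by its pre-addition baseline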
YFP-HEK293 quench: counter-screen for TMEM16A inhibitors: effect in parental YFP-HEK293 cells | shares compounds with TMEM16A inh | iodide YFP quench, ionomycin | YFP ratio F(max-min)/F0 at 10 µM | 2,300 tested, under 10 active | AID 652233;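 active means yellow fluorescent protein signal ratio exceeding the buffer control mean by over 5 SD of those controls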;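 further: ratio is mean of duplicate wells from kinetic YFP trace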
ClC-1 rat inh: rat ClC-1 inhibition, TMEM16A specificity screen | shares compounds with TMEM16A inh | CHO ClC-1-YFP, iodide influx fluorescence quench; iodide control reads 0, buffer control 100 | ratio percent, % at 10 µM | 2,300 tested, under 10 active;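 active means duplicate-mean ratio percent above the mean of iodide-only control wells, which defines zero, plus 5 of their SD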;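 further: higher percent means stronger block of ClC-1 iodide influx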
Target sequence (P35524 whole entry, looked up): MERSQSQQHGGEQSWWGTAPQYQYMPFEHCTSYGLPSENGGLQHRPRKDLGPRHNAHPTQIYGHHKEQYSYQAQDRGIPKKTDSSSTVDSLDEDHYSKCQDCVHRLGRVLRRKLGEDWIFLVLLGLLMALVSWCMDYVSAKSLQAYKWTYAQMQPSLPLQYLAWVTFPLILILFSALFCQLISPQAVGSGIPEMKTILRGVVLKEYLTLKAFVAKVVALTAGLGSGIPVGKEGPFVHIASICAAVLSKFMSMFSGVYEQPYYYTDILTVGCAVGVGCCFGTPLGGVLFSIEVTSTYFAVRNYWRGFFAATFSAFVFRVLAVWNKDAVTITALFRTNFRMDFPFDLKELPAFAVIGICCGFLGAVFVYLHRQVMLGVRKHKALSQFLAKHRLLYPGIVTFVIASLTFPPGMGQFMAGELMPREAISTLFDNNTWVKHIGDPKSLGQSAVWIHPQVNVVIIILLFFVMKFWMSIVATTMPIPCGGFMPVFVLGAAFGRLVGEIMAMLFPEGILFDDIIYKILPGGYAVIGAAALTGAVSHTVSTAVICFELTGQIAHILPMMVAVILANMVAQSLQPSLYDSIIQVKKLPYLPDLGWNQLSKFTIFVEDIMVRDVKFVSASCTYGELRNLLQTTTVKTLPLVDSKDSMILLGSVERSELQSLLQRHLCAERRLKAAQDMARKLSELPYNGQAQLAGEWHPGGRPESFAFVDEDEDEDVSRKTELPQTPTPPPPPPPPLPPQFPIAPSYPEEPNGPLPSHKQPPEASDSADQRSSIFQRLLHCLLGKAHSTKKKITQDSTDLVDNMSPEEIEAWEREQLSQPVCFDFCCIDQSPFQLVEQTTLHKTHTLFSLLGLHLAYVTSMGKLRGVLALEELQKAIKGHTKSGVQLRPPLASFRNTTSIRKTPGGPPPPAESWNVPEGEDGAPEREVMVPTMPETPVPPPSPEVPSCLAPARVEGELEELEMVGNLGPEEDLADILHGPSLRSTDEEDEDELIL
Large screens that a line does not name were inactive (follow-up assays come after a bar, where shown).

Nc1c(C(=O)NCCc2ccccc2)nnn1Cc1ccccc1	none | TMEM16A reconf inactive | TMEM16A Ca cntr inactive | YFP-HEK293 quench inactive | ClC-1 rat inh inactive
CC1CCCN(C(=O)CNC(=O)c2ccco2)C1 (configuration not stated)	none
CSc1nccc(Nc2ccccc2)c1C#N	none
COc1ccc(S(=O)(=O)N2CCCCCC2)cc1NC(=O)c1ccccc1F	none (no result: TMEM16A inh, Kir21 block, CHT PAM, Rce1 inhib, CHT block)
COc1ccccc1C(=O)N(Cc1nc(-c2ccc(Cl)cc2)no1)C(C)C	TMEM16A inh 100 | TMEM16A reconf inactive | TMEM16A Ca cntr inactive | YFP-HEK293 quench inactive | ClC-1 rat inh inactive
Oc1ccccc1Cc1c(O)ccc2ccccc12	TMEM16A inh 25 | TMEM16A reconf 38% | TMEM16A Ca cntr inactive | YFP-HEK293 quench inactive | ClC-1 rat inh inactive
CC[n+]1c(/C=C/Nc2ccccc2)oc2ccc(OC)cc21	none
CC(C)(C)c1ccc(C(=O)NCCNC(=O)c2ccco2)cc1	none
COCC1CCN(Cc2c(C(=O)N3CCN(C4CCCCC4)CC3)nc3ccccn23)C1 (configuration not stated)	none
COc1ccc(N2CCN(C(=O)CCCOc3cc(=O)n(C)c4ccccc34)CC2)cc1	none
CN(C)C(CNS(=O)(=O)c1ccc(Cl)cc1F)c1ccco1 (configuration not stated)	none (no result: TMEM16A inh, Kir21 block, CHT PAM, Rce1 inhib, CHT block)
COc1ccc(Br)cc1C(=O)Nc1ccccc1N1CCCC1	TMEM16A inh 100 (no result: Rce1 inhib) | TMEM16A reconf 24% | TMEM16A Ca cntr inactive | YFP-HEK293 quench inactive | ClC-1 rat inh inactive
CCOc1cc(CNc2ccccc2)cc(Br)c1OCC(=O)NC(C)(C)C	TMEM16A inh 25 | TMEM16A reconf inactive | TMEM16A Ca cntr inactive | YFP-HEK293 quench inactive | ClC-1 rat inh inactive
CCc1ccc(NC(=O)c2cnc(N3CCN(c4ccccn4)CC3)c3ccccc23)cc1	Rce1 inhib active | TMEM16A reconf inactive | TMEM16A Ca cntr inactive | YFP-HEK293 quench inactive | ClC-1 rat inh inactive
O=C(COC(=O)c1ccc(O)cc1)Nc1cccc(S(=O)(=O)N2CCCCC2)c1	TMEM16A inh 25 | TMEM16A reconf inactive | TMEM16A Ca cntr inactive | YFP-HEK293 quench inactive | ClC-1 rat inh inactive
Cc1ccc(N(C(=O)c2snc(C(N)=O)c2N)C(C(=O)NC2CCCC2)c2ccc(C)o2)cc1 (configuration not stated)	none
COC(=O)c1[nH]c2ccc(C)cc2c1NC(=O)CN1CCN(c2ccccc2)CC1	TMEM16A inh 100 | TMEM16A reconf 20% | TMEM16A Ca cntr inactive | YFP-HEK293 quench inactive | ClC-1 rat inh inactive
CCOC(=O)C1=C(C)NC(=NC)SC1c1ccccc1 (configuration not stated)	none
O=C(CCNS(=O)(=O)c1ccc(OC(F)(F)F)cc1)Nc1cccc(S(=O)(=O)N2CCCC2)c1	none (no result: TMEM16A inh, Kir21 block, CHT PAM, Rce1 inhib, CHT block)
O=C(C[n+]1cc(-c2ccc(Cl)cc2)n2c1CCCCC2)c1ccccc1	none
COc1ccc(-c2cc3cc(OC)c(OC)cc3c(C)n2)cc1C	none
CN1C(=O)C(C)(C)c2cc(S(=O)(=O)N3CCN(c4ccccc4)CC3)ccc21	TMEM16A inh 100 | TMEM16A reconf inactive | TMEM16A Ca cntr inactive | YFP-HEK293 quench inactive | ClC-1 rat inh inactive
O=C(N/N=C/c1ccc(OCc2ccccc2)cc1)c1cc[n+](Cc2ccccc2)cc1	none
CC(C)C(c1nnnn1C1CCCCC1)N1CCN(c2ncccn2)CC1 (configuration not stated)	TMEM16A inh 100 | TMEM16A reconf inactive | TMEM16A Ca cntr inactive | YFP-HEK293 quench inactive | ClC-1 rat inh inactive
CCCCN(CCCC)CCNC(=O)CNC(=O)c1cccs1	TMEM16A inh 100 | TMEM16A reconf inactive | TMEM16A Ca cntr inactive | YFP-HEK293 quench inactive | ClC-1 rat inh inactive
Cc1cccc(C(=O)Nc2scc(-c3ccc(Br)cc3)c2C(=O)O)c1	none
CCS(=O)(=O)NCCc1csc(-c2ccccc2)n1	none
O=C(c1ccc(CNS(=O)(=O)c2ccccc2)cc1)N1CCN(Cc2ccccc2)CC1	TMEM16A inh 25 | TMEM16A reconf inactive | TMEM16A Ca cntr inactive | YFP-HEK293 quench inactive | ClC-1 rat inh inactive
O=c1c(Sc2ccccc2)c(C(F)(F)F)[nH]n1-c1ccccc1	TMEM16A inh 100 | TMEM16A reconf 24% | TMEM16A Ca cntr inactive | YFP-HEK293 quench inactive | ClC-1 rat inh inactive
COc1ccc2nc(C)c3c(c2c1)OC(C(C)(Cl)Br)C3 (configuration not stated)	none
Cc1ccc(S(=O)(=O)/N=C2\C=C(Nc3ccc(O)cc3)C(=O)c3ccccc32)cc1	none (no result: TMEM16A inh, Kir21 block, CHT PAM, Rce1 inhib, CHT block)
CCOc1ccc2nc(Cl)c(CN(C(=O)c3cnccn3)C3CCCC3)cc2c1	none
S=c1[nH]c2cc(-c3ccccc3)ccc2o1	TMEM16A inh 25 | TMEM16A reconf inactive | TMEM16A Ca cntr inactive | YFP-HEK293 quench inactive | ClC-1 rat inh inactive
S=C(NCc1ccco1)Nc1cccc(Cl)c1	none
Cc1c(Cl)cccc1NC(=S)N1CCCN(Cc2ccccc2F)C1	none
Cc1cc(NC(=O)CSc2nc(=O)n(CCCN(C)C)c3c2CCCC3)no1	none
CC(=O)c1cccc(N=c2scc(-c3ccc(S(=O)(=O)N4CCOCC4)cc3)n2CCO)c1	TMEM16A inh 25 | TMEM16A reconf 37.5% | TMEM16A Ca cntr inactive | YFP-HEK293 quench inactive | ClC-1 rat inh inactive
CC1Sc2ccc(S(=O)(=O)CCC(=O)NCc3ccc(Cl)cc3)cc2NC1=O (configuration not stated)	TMEM16A inh 25 | TMEM16A reconf inactive | TMEM16A Ca cntr inactive | YFP-HEK293 quench inactive | ClC-1 rat inh inactive
Cc1ccc(S(=O)(=O)Nc2ccccc2C(=O)Nc2nc(-c3ccc(F)cc3)cs2)cc1	TMEM16A inh 25 | TMEM16A reconf 39.0% | TMEM16A Ca cntr inactive | YFP-HEK293 quench inactive | ClC-1 rat inh inactive
Cc1cccc(N2CCN(C(=O)CCC(=O)N3CC(C)Oc4ccccc43)CC2)c1C (configuration not stated)	TMEM16A inh 25 | TMEM16A reconf inactive | TMEM16A Ca cntr inactive | YFP-HEK293 quench inactive | ClC-1 rat inh inactive
